The values below come from PubChem BioAssay (NCI).

The panel holds about 79,000 compounds, 15% with a hit somewhere; the sample as a whole holds those more often. Unmarked numbers belong to inactive results. The source made the active and inactive calls. Rule as the data show it: active = growth inhibition above about 70%; inactive = the rest.

A short description of experiment [1]: NCI Yeast Anticancer Drug Screen. Data for the rad50 strain (AID 155).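 Also: 0% = growth of vehicle-only cultures of the same strain.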 The note with it: S. cerevisiae rad50 strain growth inhibition, stronger effect = higher value. The gist of the method:
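DNA repair mutant yeast, compound exposure, growth read-out; inhibition is taken relative to vehicle.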

Experiment [2] can be described thus: NCI Yeast Anticancer Drug Screen. Data for the mec2-1 strain (AID 157). To be noted: S. cerevisiae mec2-1 strain, stronger effect = higher value. An outline of the steps:
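Vehicle-treated cultures served as reference for growth inhibition of compound-exposed mec2-1 yeast.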

Experiment [3] in a line: NCI Yeast Anticancer Drug Screen. Data for the sgs1 mgt1 strain (AID 161).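 Also: 0% = growth of cultures given vehicle only.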 To be noted: S. cerevisiae sgs1 mgt1 strain, stronger effect = higher value. The gist of the method:
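Genetically altered yeast, compound exposure, growth inhibition relative to vehicle.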

Experiment [4] can be described thus: NCI Yeast Anticancer Drug Screen. Data for the cln2 rad14 strain (AID 165).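 Also: 0% = growth equal to vehicle treated cultures.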 The note with it: S. cerevisiae cln2 rad14 strain, stronger effect = higher value. An outline of the steps: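 Each compound was tested on cln2 rad14 yeast. Inhibition of growth was calculated against vehicle-exposed controls.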
Experiment [5] is described as follows: NCI Yeast Anticancer Drug Screen. Data for the bub3 strain (AID 167). To be noted: S. cerevisiae bub3 mutant strain, stronger effect = higher value. The gist of the method: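 In this screen, a yeast mutant lacking normal mitotic checkpoint function is challenged with compound. Relative growth versus vehicle gives the inhibition value.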
Experiment [6] can be described thus: NCI Yeast Anticancer Drug Screen. Data for the mlh1 rad18 strain (AID 175). The note with it: S. cerevisiae mlh1 rad18 strain growth inhibition, stronger effect = higher value. The gist of the method: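 Vehicle-treated cultures served as the reference for growth inhibition in a yeast strain carrying DNA damage repair alterations exposed to each compound.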
[7] abbreviates: at 5.0 µM (retest, dose inferred, filed as 0.5).
Setting [8] is: at 50.0 µM (retest, dose inferred, filed as 5.0).

With `C=C(CN(C)C)C(=O)c1ccccc1[N+](=O)[O-]`, the growth inhibition was 1% in experiment [1] (setting [7]); 92% (active) in experiment [1] (setting [8]); 8.5% in experiment [1] (at 50.0 µM); 10% in experiment [2] (setting [7]); 96% (active) in experiment [2] (setting [8]); 51.4% in experiment [2] (at 50.0 µM). Further, the growth inhibition was 6% in experiment [3] (setting [7]); 91% (active) in experiment [3] (setting [8]); 74.2% (active) in experiment [3] (at 50.0 µM); 99% (active) in experiment [4] (setting [7]); 91% (active) in experiment [4] (setting [8]); -25.4% in experiment [4] (at 50.0 µM). The growth inhibition in experiment [5] (setting [7]) is 1%; in experiment [5] (setting [8]), 92% (active); in experiment [5] (at 50.0 µM), 71.7% (active); in experiment [6] (setting [7]), 8%; in experiment [6] (setting [8]), 92% (active); in experiment [6] (at 50.0 µM), 66.8%.
As for `Cc1cc(=O)n(-c2cc3cccccc-3n2)[nH]1`, the growth inhibition is -9% in experiment [1] (setting [7]); 96% (active) in experiment [1] (setting [8]); 96.8% (active) in experiment [1] (at 50.0 µM); 2% in experiment [2] (setting [7]); 97% (active) in experiment [2] (setting [8]); 71.6% (active) in experiment [2] (at 50.0 µM). Besides, the growth inhibition was 2% in experiment [3] (setting [7]); 98% (active) in experiment [3] (setting [8]); 97.8% (active) in experiment [3] (at 50.0 µM); -11% in experiment [4] (setting [7]); 98% (active) in experiment [4] (setting [8]); 70.3% (active) in experiment [4] (at 50.0 µM). For the same molecule, the growth inhibition in experiment [5] (setting [7]) was -1%; in experiment [5] (setting [8]) it was 95% (active); in experiment [5] (at 50.0 µM) it was 86.2% (active); in experiment [6] (setting [7]), -1%; in experiment [6] (setting [8]) it was 98% (active); in experiment [6] (at 50.0 µM) it was 96.2% (active).
For the molecule `Cc1c2ccccc2c(CO)c2cc(F)c3ccccc3c12`, the growth inhibition in experiment [1] (setting [7]) is 71% (active); in experiment [1] (setting [8]), 98% (active); in experiment [1] (at 50.0 µM), 71.5% (active); in experiment [2] (setting [7]), 95% (active); in experiment [2] (setting [8]), 99% (active); in experiment [2] (at 50.0 µM) it was 34%. The growth inhibition in experiment [3] (setting [7]) is 97% (active); in experiment [3] (setting [8]), 99% (active); in experiment [3] (at 50.0 µM), 84.2% (active); in experiment [4] (setting [7]), 87% (active); in experiment [4] (setting [8]), 98% (active); in experiment [4] (at 50.0 µM), 31.9%. In addition, the growth inhibition in experiment [5] (setting [7]) was 91% (active); in experiment [5] (setting [8]) it was 98% (active); in experiment [5] (at 50.0 µM), 85% (active); in experiment [6] (setting [7]) it was 95% (active); in experiment [6] (setting [8]), 98% (active); in experiment [6] (at 50.0 µM) it was 92.7% (active).
Regarding `CC(C)N1C(=O)C=CC1=O`, the growth inhibition was 6% in experiment [1] (setting [7]); 67% in experiment [1] (setting [8]); 93.7% (active) in experiment [1] (at 50.0 µM); 7% in experiment [2] (setting [7]); 60% in experiment [2] (setting [8]); 98.8% (active) in experiment [2] (at 50.0 µM). Besides, the growth inhibition in experiment [3] (setting [7]) was 7%; in experiment [3] (setting [8]), 53%; in experiment [3] (at 50.0 µM), 52.1%; in experiment [4] (setting [7]), 2%; in experiment [4] (setting [8]) it was 57%; in experiment [4] (at 50.0 µM), 57%. Besides, the growth inhibition is 1% in experiment [5] (setting [7]); 75% (active) in experiment [5] (setting [8]); 46.6% in experiment [5] (at 50.0 µM); 3% in experiment [6] (setting [7]); 60% in experiment [6] (setting [8]); 54% in experiment [6] (at 50.0 µM).
Take `CN(C)/N=C\C1CC=CCC1` (configuration not stated): the growth inhibition is -148% in experiment [1] (setting [7]); -148% in experiment [1] (setting [8]); 25.2% in experiment [1] (at 50.0 µM); -46% in experiment [2] (setting [7]); -51% in experiment [2] (setting [8]); 5.35% in experiment [2] (at 50.0 µM). For the same molecule, the growth inhibition in experiment [3] (setting [7]) is -58%; in experiment [3] (setting [8]), -61%; in experiment [3] (at 50.0 µM), 30.9%; in experiment [4] (setting [7]), -58%; in experiment [4] (setting [8]), -70%; in experiment [4] (at 50.0 µM), 82.9% (active). In addition, the growth inhibition was -71% in experiment [5] (setting [7]); -80% in experiment [5] (setting [8]); 21.8% in experiment [5] (at 50.0 µM); -141% in experiment [6] (setting [7]); -120% in experiment [6] (setting [8]); 38% in experiment [6] (at 50.0 µM).
As for `COc1ccc(Nc2nc3ccccc3s2)cc1`, the growth inhibition in experiment [1] (setting [7]) was 1%; in experiment [1] (setting [8]), 15%; in experiment [1] (at 50.0 µM) it was 21%; in experiment [2] (setting [7]) it was -3%; in experiment [2] (setting [8]), 0%; in experiment [2] (at 50.0 µM), 35.4%. Also, the growth inhibition in experiment [3] (setting [7]) is 0%; in experiment [3] (setting [8]), 35%; in experiment [3] (at 50.0 µM), 38.3%; in experiment [4] (setting [7]), -7%; in experiment [4] (setting [8]), -14%; in experiment [4] (at 50.0 µM), -66%. In addition, the growth inhibition is 5% in experiment [5] (setting [7]); 42% in experiment [5] (setting [8]); 85.8% (active) in experiment [5] (at 50.0 µM); 10% in experiment [6] (setting [7]); 15% in experiment [6] (setting [8]); 58.7% in experiment [6] (at 50.0 µM).
Take `Cc1cc2c(cc1S(=O)(=O)O)C1C(C3C2C2(Cl)C(Cl)=C(Cl)C3(Cl)C2(Cl)Cl)C2(Cl)C(Cl)=C(Cl)C1(Cl)C2(Cl)Cl` (configuration not stated): the growth inhibition was 1% in experiment [1] (setting [7]); 69% in experiment [1] (setting [8]); 82.4% (active) in experiment [1] (at 50.0 µM); -14% in experiment [2] (setting [7]); 72% (active) in experiment [2] (setting [8]); 74.4% (active) in experiment [2] (at 50.0 µM). Also, the growth inhibition in experiment [3] (setting [7]) was 27%; in experiment [3] (setting [8]) it was 87% (active); in experiment [3] (at 50.0 µM) it was 86.8% (active); in experiment [4] (setting [7]), 33%; in experiment [4] (setting [8]), 84% (active); in experiment [4] (at 50.0 µM) it was 60.7%. The growth inhibition in experiment [5] (setting [7]) was -15%; in experiment [5] (setting [8]), 82% (active); in experiment [5] (at 50.0 µM) it was 70.8% (active); in experiment [6] (setting [7]), -20%; in experiment [6] (setting [8]), 87% (active); in experiment [6] (at 50.0 µM), 79.2% (active).
As to `CC1(C)CNCC(C)(OCc2ccccc2)C(=O)NC(C)(C)CNCC(C)(OCc2ccccc2)C(=O)N1` (configuration not stated), the growth inhibition in experiment [1] (setting [7]) is -6%; in experiment [1] (setting [8]), -19%; in experiment [1] (at 50.0 µM), -1.9%; in experiment [2] (setting [7]), -15%; in experiment [2] (setting [8]) it was -8%; in experiment [2] (at 50.0 µM), -3.4%. The growth inhibition in experiment [3] (setting [7]) was -8%; in experiment [3] (setting [8]), 7%; in experiment [3] (at 50.0 µM), -20.9%; in experiment [4] (setting [7]) it was -15%; in experiment [4] (setting [8]) it was -5%; in experiment [4] (at 50.0 µM), 31.5%. Further, the growth inhibition in experiment [5] (setting [7]) was -10%; in experiment [5] (setting [8]), 3%; in experiment [5] (at 50.0 µM) it was -68.2%; in experiment [6] (setting [7]) it was -10%; in experiment [6] (setting [8]) it was 6%; in experiment [6] (at 50.0 µM), -10.4%.
In the case of `CCC(=O)C(CCN(CC)CC)(CCN(CC)CC)c1ccccc1`, the growth inhibition is -1% in experiment [1] (setting [7]); -5% in experiment [1] (setting [8]); 87.5% (active) in experiment [1] (at 50.0 µM); -2% in experiment [2] (setting [7]); -4% in experiment [2] (setting [8]); 99.3% (active) in experiment [2] (at 50.0 µM). For the same molecule, the growth inhibition in experiment [3] (setting [7]) is -2%; in experiment [3] (setting [8]), -4%; in experiment [3] (at 50.0 µM), 42.4%; in experiment [4] (setting [7]), 3%; in experiment [4] (setting [8]), -8%; in experiment [4] (at 50.0 µM) it was 71% (active). Moreover, the growth inhibition in experiment [5] (setting [7]) is 1%; in experiment [5] (setting [8]), -3%; in experiment [5] (at 50.0 µM), 99.2% (active); in experiment [6] (setting [7]), -2%; in experiment [6] (setting [8]), -7%; in experiment [6] (at 50.0 µM) it was 97.8% (active).
